The supplement of paper PMC10849652
The full data set covers some 8,800 targets. This sample favours those with a hit. About 0.5% of all pairs of compound and target were hits. A number with no mark means an inactive call.

What was measured:
Assay in all cases: log2 fold change, soluble protein after heating vs DMSO (PISA); higher = thermal stabilisation; K562 lysate, 10 uM; active = over 0.2 and 3.5 SD of the protein, either way, in both replicates (recomputed)
lapatinib = compound: CS(=O)(=O)CCNCc1ccc(-c2ccc3ncnc(Nc4ccc(OCc5cccc(F)c5)c(Cl)c4)c3c2)o1 [lapatinib]
Method in brief: (§1)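 To prepare the extract, K562 pellets were dounce-homogenised in PBS pH 7.4 with 1 mM MgCl2, giving crude material at 1 mg/mL protein. This was treated with 10 μM compound for 30 min, then heated in aliquots for 3 min over 48°C-58°C before pooling and addition of NP-40 to 0.5% at 4°C. Centrifugation at 21,000xg for 90 min left soluble protein in the supernatant, which TMTpro 16plex LC-MS/MS quantified with equalised channel sums. Results are log-two fold changes in thermal stability compared with solvent controls, from duplicates.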

pictilisib = compound: CS(=O)(=O)N1CCN(Cc2cc3nc(-c4cccc5[nH]ncc45)nc(N4CCOCC4)c3s2)CC1 [pictilisib]
Method in brief: as §1

crizotinib = compound: C[C@@H](Oc1cc(-c2cnn(C3CCNCC3)c2)cnc1N)c1c(Cl)ccc(F)c1Cl [crizotinib]
Method in brief: as §1

[1] = compound: C[C@H](C1=CC=C(C=C1)C(=O)NC2=C3C=CNC3=NC=C2)N
Method in brief: as §1

duvelisib = compound: C[C@H](Nc1ncnc2nc[nH]c12)c1cc2cccc(Cl)c2c(=O)n1-c1ccccc1 [duvelisib]
Method in brief: as §1

gandotinib = compound: Cc1cc(Nc2cc(CN3CCOCC3)c3nc(C)c(Cc4ccc(Cl)cc4F)n3n2)n[nH]1 [gandotinib]
Method in brief: as §1

tozasertib = compound: Cc1cc(Nc2cc(N3CCN(C)CC3)nc(Sc3ccc(NC(=O)C4CC4)cc3)n2)n[nH]1 [tozasertib]
Method in brief: as §1

doramapimod = compound: Cc1ccc(-n2nc(C(C)(C)C)cc2NC(=O)Nc2ccc(OCCN3CCOCC3)c3ccccc23)cc1 [doramapimod]
Method in brief: as §1

bafetinib = compound: Cc1ccc(NC(=O)c2ccc(CN3CC[C@H](N(C)C)C3)c(C(F)(F)F)c2)cc1Nc1nccc(-c2cncnc2)n1 [bafetinib]
Method in brief: as §1

[2] = compound: Cc1cccc(CC(=O)N2CCc3c2ccc(-c2cn(C)c4ncnc(N)c24)c3F)n1
Method in brief: as §1

nilotinib = compound: Cc1cn(-c2cc(NC(=O)c3ccc(C)c(Nc4nccc(-c5cccnc5)n4)c3)cc(C(F)(F)F)c2)cn1 [nilotinib]
Method in brief: as §1

[3] = compound: Cc1nc(Nc2n[nH]c3c2CN(C(=O)N[C@H](CN(C)C)c2ccccc2)C3(C)C)c2sccc2n1
Method in brief: as §1

dasatinib = compound: Cc1nc(Nc2ncc(C(=O)Nc3c(C)cccc3Cl)s2)cc(N2CCN(CCO)CC2)n1 [dasatinib]
Method in brief: as §1

[4] = compound: Cc1ncc(-c2ccnc(Nc3ccc(S(C)(=O)=O)cc3)n2)n1C(C)C
Method in brief: as §1

[5] = compound: Cn1cc(-c2ccc3c(c2)CCN3C(=O)Cc2cccc(C(F)(F)F)c2)c2c(N)ncnc21
Method in brief: as §1

quisinostat = compound: Cn1cc(CNCC2CCN(c3ncc(C(=O)NO)cn3)CC2)c2ccccc21 [quisinostat]
Method in brief: as §1

tipifarnib = compound: Cn1cncc1[C@@](N)(c1ccc(Cl)cc1)c1ccc2c(c1)c(-c1cccc(Cl)c1)cc(=O)n2C [tipifarnib]
Method in brief: as §1

[6] = compound: NC(=O)Nc1cc(-c2cccc(F)c2)sc1C(=O)N[C@H]1CCCNC1
Method in brief: as §1

[7] = compound: NC(=O)c1cnc(N[C@@H]2CCCC[C@@H]2N)nc1Nc1cccc(-n2nccn2)c1
Method in brief: as §1

[8] = compound: NC1(c2ccc(-c3nc4ccn5c(=O)[nH]nc5c4cc3-c3ccccc3)cc2)CCC1
Method in brief: as §1

Sequence of UniProt P48553 (P48553 whole entry, looked up): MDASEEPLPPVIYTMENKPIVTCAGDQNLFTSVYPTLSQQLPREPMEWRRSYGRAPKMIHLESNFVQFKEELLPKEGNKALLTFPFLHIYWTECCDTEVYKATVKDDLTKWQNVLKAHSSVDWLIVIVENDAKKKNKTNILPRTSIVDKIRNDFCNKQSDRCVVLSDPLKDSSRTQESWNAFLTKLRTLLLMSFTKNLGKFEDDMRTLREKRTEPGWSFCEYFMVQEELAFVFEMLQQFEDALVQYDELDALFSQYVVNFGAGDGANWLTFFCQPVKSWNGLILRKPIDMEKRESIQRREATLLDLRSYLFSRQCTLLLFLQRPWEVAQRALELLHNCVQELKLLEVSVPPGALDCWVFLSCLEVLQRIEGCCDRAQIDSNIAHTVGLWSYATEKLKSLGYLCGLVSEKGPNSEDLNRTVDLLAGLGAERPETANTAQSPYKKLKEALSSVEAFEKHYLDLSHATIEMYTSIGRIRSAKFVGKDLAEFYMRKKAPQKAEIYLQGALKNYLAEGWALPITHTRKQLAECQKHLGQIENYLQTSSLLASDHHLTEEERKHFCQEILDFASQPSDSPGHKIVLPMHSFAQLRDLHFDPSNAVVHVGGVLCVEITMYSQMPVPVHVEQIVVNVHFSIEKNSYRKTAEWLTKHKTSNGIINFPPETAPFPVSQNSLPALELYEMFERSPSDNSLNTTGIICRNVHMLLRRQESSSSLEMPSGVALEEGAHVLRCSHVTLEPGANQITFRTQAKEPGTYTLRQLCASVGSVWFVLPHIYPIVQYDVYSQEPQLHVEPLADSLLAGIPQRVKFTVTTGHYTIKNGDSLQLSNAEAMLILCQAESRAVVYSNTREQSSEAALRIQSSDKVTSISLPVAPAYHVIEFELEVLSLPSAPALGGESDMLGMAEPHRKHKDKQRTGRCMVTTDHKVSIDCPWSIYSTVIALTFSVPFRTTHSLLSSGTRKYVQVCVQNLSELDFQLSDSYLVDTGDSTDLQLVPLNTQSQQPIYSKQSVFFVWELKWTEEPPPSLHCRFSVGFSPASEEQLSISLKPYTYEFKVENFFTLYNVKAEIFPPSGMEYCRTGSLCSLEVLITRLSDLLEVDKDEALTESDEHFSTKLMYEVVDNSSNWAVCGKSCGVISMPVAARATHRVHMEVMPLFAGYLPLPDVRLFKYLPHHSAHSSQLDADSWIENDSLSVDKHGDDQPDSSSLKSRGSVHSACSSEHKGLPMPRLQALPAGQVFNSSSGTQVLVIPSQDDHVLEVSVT
Sequence of UniProt Q9BRZ2 (Q9BRZ2 whole entry, looked up): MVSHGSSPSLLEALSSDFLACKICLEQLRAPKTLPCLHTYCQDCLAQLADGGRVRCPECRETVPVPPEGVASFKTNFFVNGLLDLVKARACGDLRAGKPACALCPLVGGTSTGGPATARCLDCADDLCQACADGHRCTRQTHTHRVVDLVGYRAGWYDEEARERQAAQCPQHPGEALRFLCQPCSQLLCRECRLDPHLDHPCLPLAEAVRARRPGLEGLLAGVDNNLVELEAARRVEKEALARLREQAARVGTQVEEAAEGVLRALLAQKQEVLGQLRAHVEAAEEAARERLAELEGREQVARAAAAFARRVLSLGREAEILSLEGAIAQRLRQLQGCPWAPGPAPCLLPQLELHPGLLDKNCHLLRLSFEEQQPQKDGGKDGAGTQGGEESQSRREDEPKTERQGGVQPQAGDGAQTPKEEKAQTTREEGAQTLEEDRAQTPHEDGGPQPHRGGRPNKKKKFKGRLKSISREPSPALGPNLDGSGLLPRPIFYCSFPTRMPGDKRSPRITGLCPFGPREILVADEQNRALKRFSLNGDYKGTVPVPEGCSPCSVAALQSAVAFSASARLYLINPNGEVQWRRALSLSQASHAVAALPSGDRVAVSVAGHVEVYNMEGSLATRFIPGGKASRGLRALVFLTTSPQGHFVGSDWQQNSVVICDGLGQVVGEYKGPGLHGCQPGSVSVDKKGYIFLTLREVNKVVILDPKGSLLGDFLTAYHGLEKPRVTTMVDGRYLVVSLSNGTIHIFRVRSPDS
Sequence of UniProt Q6PJ69 (Q6PJ69 whole entry, looked up): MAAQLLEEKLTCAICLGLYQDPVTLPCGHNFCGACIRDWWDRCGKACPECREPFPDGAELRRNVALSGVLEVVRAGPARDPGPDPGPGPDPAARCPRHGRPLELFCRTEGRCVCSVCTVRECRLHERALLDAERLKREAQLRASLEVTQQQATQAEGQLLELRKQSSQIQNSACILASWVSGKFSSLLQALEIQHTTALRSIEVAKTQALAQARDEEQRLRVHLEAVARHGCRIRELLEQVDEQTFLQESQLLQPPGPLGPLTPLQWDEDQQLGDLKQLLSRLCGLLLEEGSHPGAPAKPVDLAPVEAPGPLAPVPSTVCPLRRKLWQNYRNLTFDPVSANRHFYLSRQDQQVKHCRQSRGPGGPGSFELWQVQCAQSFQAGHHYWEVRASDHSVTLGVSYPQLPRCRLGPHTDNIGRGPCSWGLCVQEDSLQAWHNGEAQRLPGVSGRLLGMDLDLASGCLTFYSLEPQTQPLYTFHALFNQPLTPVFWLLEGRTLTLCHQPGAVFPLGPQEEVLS
Sequence of UniProt P06753 (P06753 whole entry, looked up): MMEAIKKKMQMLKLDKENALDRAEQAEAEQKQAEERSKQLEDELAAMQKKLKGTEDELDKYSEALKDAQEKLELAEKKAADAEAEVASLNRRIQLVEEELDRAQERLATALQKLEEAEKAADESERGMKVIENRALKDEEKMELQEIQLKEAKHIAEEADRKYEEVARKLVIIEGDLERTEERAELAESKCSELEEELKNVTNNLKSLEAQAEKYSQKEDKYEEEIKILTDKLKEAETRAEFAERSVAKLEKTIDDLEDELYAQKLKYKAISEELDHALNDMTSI
Sequence of UniProt P68363 (P68363 whole entry, looked up): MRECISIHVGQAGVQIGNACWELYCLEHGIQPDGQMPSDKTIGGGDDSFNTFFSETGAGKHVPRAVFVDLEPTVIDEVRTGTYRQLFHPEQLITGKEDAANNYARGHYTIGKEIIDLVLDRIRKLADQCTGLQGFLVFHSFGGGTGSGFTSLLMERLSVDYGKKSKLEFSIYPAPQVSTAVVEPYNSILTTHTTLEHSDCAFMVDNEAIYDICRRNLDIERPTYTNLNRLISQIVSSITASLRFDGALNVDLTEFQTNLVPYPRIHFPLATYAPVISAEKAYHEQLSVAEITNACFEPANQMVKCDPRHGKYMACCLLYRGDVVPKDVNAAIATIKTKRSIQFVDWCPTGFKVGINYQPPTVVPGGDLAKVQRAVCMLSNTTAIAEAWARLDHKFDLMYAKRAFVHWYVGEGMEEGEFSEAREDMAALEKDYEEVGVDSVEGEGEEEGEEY
Sequence of UniProt Q14258 (Q14258 whole entry, looked up): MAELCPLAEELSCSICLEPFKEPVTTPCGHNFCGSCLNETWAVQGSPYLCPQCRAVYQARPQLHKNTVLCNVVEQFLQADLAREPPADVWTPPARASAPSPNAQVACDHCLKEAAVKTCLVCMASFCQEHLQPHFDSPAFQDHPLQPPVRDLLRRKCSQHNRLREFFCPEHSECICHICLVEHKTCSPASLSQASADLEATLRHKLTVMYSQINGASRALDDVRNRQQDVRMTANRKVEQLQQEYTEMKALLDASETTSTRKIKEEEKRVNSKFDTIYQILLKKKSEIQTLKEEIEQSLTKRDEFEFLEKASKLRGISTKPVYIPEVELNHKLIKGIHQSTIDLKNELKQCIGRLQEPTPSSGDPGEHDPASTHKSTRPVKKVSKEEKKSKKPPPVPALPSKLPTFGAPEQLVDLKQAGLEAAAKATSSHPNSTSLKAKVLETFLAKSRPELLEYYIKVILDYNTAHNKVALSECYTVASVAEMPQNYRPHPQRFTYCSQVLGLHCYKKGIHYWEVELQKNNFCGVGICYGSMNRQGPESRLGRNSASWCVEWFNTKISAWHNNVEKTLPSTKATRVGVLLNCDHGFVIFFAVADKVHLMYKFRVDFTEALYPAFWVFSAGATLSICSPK
Sequence of UniProt Q96K49 (Q96K49 whole entry, looked up): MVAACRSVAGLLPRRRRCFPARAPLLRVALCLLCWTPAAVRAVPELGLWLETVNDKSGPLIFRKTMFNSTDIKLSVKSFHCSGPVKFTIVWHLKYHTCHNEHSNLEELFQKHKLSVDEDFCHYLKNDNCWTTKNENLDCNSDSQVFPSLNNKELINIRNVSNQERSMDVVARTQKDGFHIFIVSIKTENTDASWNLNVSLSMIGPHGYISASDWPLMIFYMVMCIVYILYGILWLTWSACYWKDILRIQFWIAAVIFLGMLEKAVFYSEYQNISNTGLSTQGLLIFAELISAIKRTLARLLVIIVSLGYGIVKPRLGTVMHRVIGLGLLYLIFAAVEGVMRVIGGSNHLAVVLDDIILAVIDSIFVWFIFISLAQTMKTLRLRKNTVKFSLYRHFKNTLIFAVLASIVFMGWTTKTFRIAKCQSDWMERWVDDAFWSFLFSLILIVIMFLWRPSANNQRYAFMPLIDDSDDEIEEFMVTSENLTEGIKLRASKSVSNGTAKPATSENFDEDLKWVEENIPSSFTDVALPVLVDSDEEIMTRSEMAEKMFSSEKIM
Sequence of UniProt Q9H4B7 (Q9H4B7 whole entry, looked up): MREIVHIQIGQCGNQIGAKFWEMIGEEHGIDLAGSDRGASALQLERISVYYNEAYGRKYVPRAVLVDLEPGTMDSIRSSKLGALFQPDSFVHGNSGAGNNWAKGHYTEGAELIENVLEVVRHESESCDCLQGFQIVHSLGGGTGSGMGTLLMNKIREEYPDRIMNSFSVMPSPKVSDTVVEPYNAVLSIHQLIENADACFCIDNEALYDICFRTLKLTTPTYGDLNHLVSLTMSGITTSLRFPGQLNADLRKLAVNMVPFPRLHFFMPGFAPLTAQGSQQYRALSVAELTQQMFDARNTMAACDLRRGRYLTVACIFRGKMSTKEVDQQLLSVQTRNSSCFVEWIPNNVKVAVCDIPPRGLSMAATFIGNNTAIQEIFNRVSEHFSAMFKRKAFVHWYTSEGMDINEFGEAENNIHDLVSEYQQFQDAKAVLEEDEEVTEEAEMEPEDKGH

Target	log2 fold change (lapatinib)	log2 fold change (pictilisib)	log2 fold change (crizotinib)	log2 fold change [1]	log2 fold change (duvelisib)	log2 fold change (gandotinib)	log2 fold change (tozasertib)	log2 fold change (doramapimod)	log2 fold change (bafetinib)	log2 fold change [2]	log2 fold change (nilotinib)	log2 fold change [3]	log2 fold change (dasatinib)	log2 fold change [4]	log2 fold change [5]	log2 fold change (quisinostat)	log2 fold change (tipifarnib)	log2 fold change [6]	log2 fold change [7]	log2 fold change [8]
TMEM70 (UniProt Q9BUB7)	-0.002	-0.012	-0.082	-0.304 (active)	0.011	0.057	-0.014	0.092	-0.038	0.138	-0.05	-0.046	-0.065	0.023	-0.003	-0.206	-0.007	0.02	0.009	-0.001
UBR5 (UniProt O95071)	-0.003	-0.009	-0.055	-0.01	-0.004	-0.018	0.001	0.012	-0.047	0.046	0.006	0.027	-0.028	-0.019	0.019	-0.059	-0.02	0.005	0.013	-0.009
TOE1 (UniProt Q96GM8)	0.002	-0.057	0.003	-0.023	0.052	-0.016	0.059	-0.04	0.047	0.059	-0.039	-0.012	0.016	0.04	0.015	-0.036	0.006	0.023	-0.013	-0.01
TPM3 isoform 2 (UniProt P06753)	-0.012	0.021	0.093	0.095	0.003	-0.169	0.067	0.02	0.055	-0.152	-0.048	0.019	0.012	-0.005	0.014	0.14	0.06	-0.024	-0.003	0.047
UBR4 (UniProt Q5T4S7)	-0.023	-0.015	-0.038	-0.017	-0.001	-0.08	0	0.01	-0.038	0.037	0.007	0.002	-0.027	0.001	0.018	-0.014	-0.001	0.023	-0.005	-0.001
TUBA1B (UniProt P68363)	0.004	0.001	-0.039	-0.015	-0.011	0.022	-0.011	0.023	-0.025	0.002	-0.043	-0.009	-0.051	-0.036	0.01	-0.021	0.002	0.041	0.002	-0.013
TRIM56 (UniProt Q9BRZ2)	0.001	-0.002	-0.002	0.085	0.003	-0.071	0	0.023	-0.132	0.085	0.033	0.031	-0.073	-0.006	0.017	-0.043	-0.048	0.005	-0.01	0.007
TESC (UniProt Q96BS2)	-0.03	-0.122	0	-0.095	0.026	-0.066	0.026	0.073	0.048	0.037	0.031	-0.025	0.053	0.05	0.02	0.012	0.012	-0.036	-0.035	0.049
TRAPPC10 (UniProt P48553)	0	0	-0.034	-0.101	-0.016	0.022	-0.01	-0.027	-0.007	0.074	0.008	0	0.011	-0.003	0.02	-0.006	0.011	0.035	0.026	-0.05
TTL (UniProt Q8NG68)	-0.015	-0.057	-0.067	0.096	0.356 (active)	-0.033	-0.112	-0.011	-0.091	-0.048	-0.045	-0.082	-0.049	-0.062	0.056	-0.115	-0.008	0.017	0.018	0.03
TUBA1C (UniProt Q9BQE3)	0.004	-0.057	-0.045	-0.013	-0.019	0.062	-0.008	-0.026	0.005	0.021	-0.001	0.021	-0.017	0.006	0.018	-0.038	-0.007	0.014	-0.006	-0.052
TRIM65 (UniProt Q6PJ69)	0.028	-0.035	-0.046	-0.06	0.072	-0.102	0.042	-0.02	0.034	0.088	-0.025	-0.008	-0.059	-0.021	0.005	-0.016	-0.004	0	0.08	-0.017
TRIM25 (UniProt Q14258)	0.009	-0.031	0.1	0.031	-0.021	0	0.03	-0.036	-0.012	-0.038	0.014	0.027	-0.003	-0.001	-0.002	0.002	-0.001	-0.001	-0.019	0.023
TMEM87B (UniProt Q96K49)	-0.044	0.147	-0.017	0.004	0.039	-0.077	0.068	0.026	0.126	0	0.008	0.086	-0.006	-0.02	0.023	-0.012	-0.011	-0.016	-0.019	-0.048
TTMP isoform 3 (UniProt Q5BVD1)	-0.1	0.013	-0.241	-0.618 (active)	0.138	0.384	-0.022	0.137	-0.197	0.47	0.118	-0.023	-0.079	-0.022	-0.046	-0.475	-0.089	0.048	0.116	-0.113
TUBB1 (UniProt Q9H4B7)	-0.006	-0.007	-0.025	0.093	-0.01	-0.015	-0.027	-0.046	0.036	-0.06	0.095	-0.013	-0.043	-0.004	0.002	0.079	0.03	0.009	-0.006	-0.019
